Here are results for 68 molecules from PubChem BioAssay AID1347165 (National Center for Advancing Translational Sciences (NCATS), 2019).

Screen size: about 220,000 compounds; about 5,700 (2.6%) were called active. Not shown: some 18% with an inconclusive outcome. Calls come from the whole dose curve; as a rule, active = well fitted inhibition curve with a large enough effect; inconclusive = small, poorly fitted or top-dose-only effect; inactive = no such curve, though single readings can be large or run the other way. The entries come from a sample that favours actives as a whole.
Potency is the fitted concentration of half-maximal effect.

Lysine-specific demethylase 5B (Homo sapiens), sequence (Q9UGL1 whole entry, looked up): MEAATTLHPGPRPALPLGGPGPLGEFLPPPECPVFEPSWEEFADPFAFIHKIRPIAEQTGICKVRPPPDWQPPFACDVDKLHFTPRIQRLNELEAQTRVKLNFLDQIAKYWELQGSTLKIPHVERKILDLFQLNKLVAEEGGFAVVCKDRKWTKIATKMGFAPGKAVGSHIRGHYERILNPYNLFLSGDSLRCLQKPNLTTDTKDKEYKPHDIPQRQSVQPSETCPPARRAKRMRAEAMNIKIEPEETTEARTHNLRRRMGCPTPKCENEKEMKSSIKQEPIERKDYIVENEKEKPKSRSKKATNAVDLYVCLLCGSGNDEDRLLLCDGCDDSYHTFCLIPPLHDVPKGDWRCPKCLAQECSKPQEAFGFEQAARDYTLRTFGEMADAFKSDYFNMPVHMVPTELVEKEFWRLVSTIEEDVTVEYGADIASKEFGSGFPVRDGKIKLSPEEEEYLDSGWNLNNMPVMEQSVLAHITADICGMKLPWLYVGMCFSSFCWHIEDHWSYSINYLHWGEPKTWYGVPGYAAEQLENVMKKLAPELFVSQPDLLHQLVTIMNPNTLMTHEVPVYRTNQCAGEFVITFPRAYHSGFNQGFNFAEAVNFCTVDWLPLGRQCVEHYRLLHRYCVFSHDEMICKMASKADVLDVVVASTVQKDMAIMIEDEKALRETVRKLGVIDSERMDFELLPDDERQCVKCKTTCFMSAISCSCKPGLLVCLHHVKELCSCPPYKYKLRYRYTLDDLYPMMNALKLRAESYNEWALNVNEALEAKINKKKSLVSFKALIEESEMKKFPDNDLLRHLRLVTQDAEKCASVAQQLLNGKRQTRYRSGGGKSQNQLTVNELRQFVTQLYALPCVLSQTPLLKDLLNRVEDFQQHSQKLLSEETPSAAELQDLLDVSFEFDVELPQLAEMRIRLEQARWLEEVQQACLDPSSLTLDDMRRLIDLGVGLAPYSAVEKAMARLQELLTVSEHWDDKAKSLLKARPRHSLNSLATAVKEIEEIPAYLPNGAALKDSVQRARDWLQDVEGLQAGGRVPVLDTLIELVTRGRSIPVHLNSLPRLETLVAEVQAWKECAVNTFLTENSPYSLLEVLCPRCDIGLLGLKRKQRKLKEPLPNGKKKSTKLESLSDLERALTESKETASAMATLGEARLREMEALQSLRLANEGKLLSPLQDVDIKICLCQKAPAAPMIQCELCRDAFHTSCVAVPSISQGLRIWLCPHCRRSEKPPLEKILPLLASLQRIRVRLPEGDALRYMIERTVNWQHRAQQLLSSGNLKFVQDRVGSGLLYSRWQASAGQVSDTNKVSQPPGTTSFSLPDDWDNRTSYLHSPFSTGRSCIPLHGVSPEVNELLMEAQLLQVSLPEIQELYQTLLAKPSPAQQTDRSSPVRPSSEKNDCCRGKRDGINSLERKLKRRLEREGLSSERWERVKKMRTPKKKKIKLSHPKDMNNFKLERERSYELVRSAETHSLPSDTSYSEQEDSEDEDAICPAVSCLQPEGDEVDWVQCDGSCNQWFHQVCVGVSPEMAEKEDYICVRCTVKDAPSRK

For this experiment, the target named is Lysine-specific demethylase 5B (Homo sapiens) (UniProt Q9UGL1). The experiment is described as follows: Primary screen for KDM5B Histone Demethylases FDH-coupled qHTS. For activity change, negative = inhibition: 0% is about no effect. Note: nearly all actives have a fitted effect of over 70% in size. The conditions noted are these: FDH-coupled NADH fluorescence (FDH is formaldehyde dehydrogenase); series mostly up to 57.7 µM; activity change, negative = inhibition: at the top concentration. In short, it runs like this:
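qHTS format, multiple compound concentrations. Buffer 50 mM HEPES pH 7.5/0.01% Tween-20; 200 nM KDM5BΔAP final; 10 min compound preincubation; substrate-mix levels 12.5 µM peptide, 25 µM α-KG, 0.25 mM NAD⁺; 30 min RT; ΔRFU.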
(In general: Quantitative high-throughput screening tests each substance at several concentrations.)
As for `Cc1ccc(Nc2n[nH]nc2C(=O)Nc2ccc(C)cc2Cl)cc1`, the “activity change, negative = inhibition” value was 9.14% (inactive).
Still for that read-out and setting: to `Cn1c(=O)c2c(ncn2CCC(=O)Nc2ccc(F)cc2F)n(C)c1=O` belongs 19.5% (inactive).
For `c1cncc(CNc2cc(-c3cnc4ccccc4n3)c3cc[nH]c3n2)c1`, the “activity change, negative = inhibition” value is -21.9% (inactive).
On the same count and under the same terms, for `COc1ccc(CNC(=O)c2cccc3c2CCN3C(=O)c2ccc(F)cc2)cc1OC` the value was -17.8% (inactive).
As for `Cc1csc(CNC(=O)N(C)Cc2ccc3c(c2)OCCO3)n1`, the “activity change, negative = inhibition” value is 2.14% (inactive).
Take `CC(=O)N1CCCC2(C1)CN(C)c1ccc(C(=O)NC3CC3)cc12` (stereo not drawn): the Potency was 25.1 µM (active).
In the case of `CNc1ccc(OC2CCN(C(=O)NCCc3ccccc3)CC2)nc1`, the Potency is 28.2 µM (active).
Take `O=C(O)CSCc1cccnc1`: the “activity change, negative = inhibition” value is -4.43% (inactive).
For `CC(=O)NC1(C)CCN(Cc2cnc(-c3ccc4c(ccn4C)c3)s2)CC1`, the Potency is 35.5 µM (active).
For `CNC(=O)C(C)(C)N1CCC[C@H]1C(=O)N(C)Cc1ccccc1`, the “activity change, negative = inhibition” value was 10.2% [at 86.2 µM] (inactive).
As to `Cc1cn2nc(C(=O)NC3CCCC3)cc2c(N2CCSCC2)n1`, the Potency is 28.2 µM (active).
On to `CC(C)CC(=O)N1CCC(c2noc(-c3cnccn3)n2)C1` (stereo not drawn), for which the “activity change, negative = inhibition” value was -1.65% (inactive).
In the case of `COc1ccc(NC(=O)Cn2cccc2-c2nc(-c3ccc4c(c3)OCO4)no2)c(OC)c1`, the “activity change, negative = inhibition” value was 3.86% (inactive).
Take `Cc1cccc(N2CCN(C(=O)c3cnc(N4CCCC4)nc3C)CC2)c1C`: the “activity change, negative = inhibition” value is -25.8% (inactive).
With `Cc1ccc(F)cc1S(=O)(=O)N1CCC(c2nc3ccccc3s2)CC1`, the “activity change, negative = inhibition” value was 2.62% (inactive).
With `CCc1ccc(CNC(=O)C2CCN(c3nn4cc(-c5ccc(F)cc5)nc4s3)CC2)cc1`, the “activity change, negative = inhibition” value was 13.6% (inactive).
As for `Cc1cc(C)cc(C(=O)NCCC(=O)N2CCCC2)c1`, the “activity change, negative = inhibition” value is -13.4% (inactive).
In the case of `COC(=O)c1sccc1S(=O)(=O)Nc1ccc(OC)cc1`, the “activity change, negative = inhibition” value is -19.7% (inactive).
For `Cc1cccc(-n2nc(-c3c(C)nc4scc(CC(=O)NCc5ccco5)n4c3=O)cc2C)c1C`, the Potency was 31.6 µM (active).
Consider `CN(C)C[C@@H]1CN(c2ncccn2)C[C@H]1NC(=O)c1cc(Cl)ccc1F`, for which the Potency is 31.6 µM (active).
For the molecule `COc1ccc(N2CCN(c3nc(C(=O)NC4CCCCCC4)cs3)CC2)cc1`, the “activity change, negative = inhibition” value is -9.1% (inactive).
The same measure, in the same setting: for `Cn1cc(C(=O)N2CCN(C(=O)Cc3ccccc3)CC2)c2ccccc21` the value was 10.9% (inactive).
As for `O=C(O)Cc1ccc(NC(=O)Nc2cccc3ccccc23)cc1`, the “activity change, negative = inhibition” value was 19.1% (inactive).
On to `CCn1cnnc1CC1CCN(C(=O)C2CCN(Cc3nc(-c4cccc(C)c4)oc3C)CC2)CC1`, for which the “activity change, negative = inhibition” value was -9.74% (inactive).
In the case of `O=C1CCN(C(=O)C2CCN(C(=O)CCCc3ccccc3)CC2)CCCCCCN1`, the “activity change, negative = inhibition” value is -22.1% (inactive).
Still for that read-out and setting: for `CCN1CCC(N(Cc2cccs2)C(=O)Nc2cc(Cl)ccc2C(=O)OC)CC1` the value was -26.5% (inactive); for `N#CCCC(C#N)Cn1nc(-c2ccccc2)c2ccccc2c1=O` (stereo not drawn), 4.44% (inactive).
Same read-out and setting: to `Cn1cc(CC(=O)N2CCCc3ncc(C(=O)N4CCCC[C@@H]4c4ccccc4)cc32)c2ccccc21` belongs -17.3% (inactive); to `COc1ccc(CNC(=O)NCC(=O)N2CCCCCCNC(=O)CC2c2ccccc2)cc1` (stereo not drawn), 10.8% (inactive); to `CCNC(=O)c1noc(-c2ccc[nH]c2=O)n1`, -6640% (inactive).
With `Cc1cc2ccccc2n1CCNC(=O)c1ccc(F)cc1`, the “activity change, negative = inhibition” value is -23.6% (inactive).
For `Cc1cc(NC(=O)COc2c(CO)cc(F)cc2CO)ccc1Br`, the “activity change, negative = inhibition” value was -18.6% (inactive).
Regarding `Cc1nc(C)c(C(=O)C2=C(O)C(=O)N(CCN3CCOCC3)C2c2ccc(C(C)(C)C)cc2)s1` (stereo not drawn), the “activity change, negative = inhibition” value is -23% (inactive).
On the same count and under the same terms, to `O=C(CSc1ncnc2sccc12)c1ccc2c(c1)OCCCO2` belongs 3.77% (inactive).
`O=C1c2cnc(-c3ccc(O)c(F)c3)nc2OCCN1Cc1ccccc1`: the Potency is 20 µM (active).
For `Cc1ccc(-c2csc3c2NC(=O)CC3c2ccc(C)cc2)cc1` (stereo not drawn), the “activity change, negative = inhibition” value was -12.4% (inactive).
On to `Cc1ccc(C2(O)CCN(C(=O)c3ccccc3-c3nn[nH]n3)CC2)nc1`, for which the “activity change, negative = inhibition” value was -17.5% (inactive).
Turning to `CC(=O)c1ccc(NC(=O)N2CCc3c(nc(-c4ccc(F)cc4)[nH]c3=O)C2)cc1`, the Potency was 25.1 µM (active).
With `C[S+](=O)([O-])c1ccc(-c2cnc3n[nH]c(-c4ccccc4)c3n2)cc1`, the Potency was 35.5 µM (active).
On to `c1csc(CNCC2CCNCC2)c1`, for which the “activity change, negative = inhibition” value is -4.86% (inactive).
For `CC(C)C1=NOC2(CCN(C(=O)c3ccccc3F)C2)C1` (stereo not drawn), the “activity change, negative = inhibition” value is 2.96% [at 149 µM] (inactive).
For `c1cnc2nc(C3CCCCN3)[nH]c2c1` (stereo not drawn), the “activity change, negative = inhibition” value was 31.4% [at 230 µM] (inactive).
`N#CCCN1CCN(C(=O)c2cn3ccnc(-c4ccccc4)c3n2)CC1`: the “activity change, negative = inhibition” value was -13.1% (inactive).
`O=C(NCc1nnc2c(-c3nc(C4CC4)no3)cccn12)c1cccnc1`: the Potency was 25.1 µM (active).
Take `O=C1COc2ccc(Nc3ccccc3F)nc2CN1Cc1ccccc1F`: the Potency was 35.5 µM (active).
Turning to `Cc1cccc(-c2cccc(NC(=O)C3CCCN(C(=O)CC(F)(F)F)C3)c2)c1` (stereo not drawn), the “activity change, negative = inhibition” value was -16.1% (inactive).
As to `CCNC(=O)[C@@H]1CCCN1[C@@H](C(=O)NC)c1ccccc1OC`, the “activity change, negative = inhibition” value is -6.62% [at 86.2 µM] (inactive).
Consider `CC1(C)Cc2c(sc3c2c(=O)n(CCO)c(=O)n3CCc2ccccc2)CO1`, for which the “activity change, negative = inhibition” value is 5.34% (inactive).
As to `CCCCn1cnc2c1c(=O)n(CC(=O)Nc1ccccc1C)c(=O)n2CCCC`, the “activity change, negative = inhibition” value was -1.85% (inactive).
In the case of `COc1ccc(N2CCN(C3CCCN(CC(=O)N(C)C(C)C)C3)CC2)cc1` (stereo not drawn), the “activity change, negative = inhibition” value was -16.9% (inactive).
Take `COc1cccc(-c2cn3c(n2)NCCC3)c1`: the Potency is 25.1 µM (active).
As to `CCc1ccc(-n2nc(C)c3c(C(F)(F)F)cc(OCC(=O)NC(C)C)nc32)cc1`, the “activity change, negative = inhibition” value was 2.73% (inactive).
Consider `CCc1noc(-c2ccn3c(CNC(=O)c4ccco4)nnc3c2)n1`, for which the Potency was 28.2 µM (active).
Turning to `CC(C)CCNC(=O)NC(=O)CSc1nnc(-c2ccccc2)c(-c2ccccc2)n1`, the “activity change, negative = inhibition” value is -3.16% (inactive).
Same read-out and setting: to `CN(C)C(=O)c1ccc(OCc2coc(-c3cccc(F)c3)n2)cc1` belongs -16.6% (inactive); to `CN1CCN(c2oc(-c3ccccc3)nc2S(=O)(=O)c2ccc3c(c2)OCCO3)CC1`, 13.1% (inactive); to `COc1ccc(CN2CC(Oc3ccc(F)c(F)c3)C2)cc1`, -0.531% [at 149 µM] (inactive).
Consider `CC(C)NS(=O)(=O)c1ccc(OCC(=O)NC2CCCCCC2)cc1`, for which the “activity change, negative = inhibition” value is 16.2% (inactive).
Regarding `Cc1cc(C)cc(-c2nnc(SCC(=O)N3CCCC(C)C3)o2)c1` (stereo not drawn), the “activity change, negative = inhibition” value is 17% (inactive).
For the molecule `COc1ccc(CNC(=O)c2ccc(CS(=O)c3ccc(C)cc3)o2)cc1OC` (stereo not drawn), the “activity change, negative = inhibition” value is -8.94% (inactive).
Regarding `Cc1ccc(C2=NC3(CCN(C(=O)c4ccc(C#N)cc4)CC3)ON2)cc1`, the “activity change, negative = inhibition” value was -5.83% (inactive).
Consider `COc1ccc2[nH]c3c(c2c1)CCNC31CCN(C(=O)c2ccccc2)CC1`, for which the “activity change, negative = inhibition” value is -16.7% (inactive).
As to `CC1CCC2CCCCC2N1C(=O)c1cc([N+](=O)[O-])cc([N+](=O)[O-])c1` (stereo not drawn), the “activity change, negative = inhibition” value is 15.2% (inactive).
For the molecule `CCCOc1ccccc1C(=O)N1CCC2(CC1)[C@H](O)C[C@@H]2OCCN`, the “activity change, negative = inhibition” value is -7.52% (inactive).
On to `CCOc1cccc(CN2CCC3(CC2)CN(C)CC3COC)c1` (stereo not drawn), for which the Potency was 14.1 µM (active).
Turning to `Cc1ccc(-c2cc(N3CCCN(C(=O)c4nn(C)c5ccccc45)CC3)n[nH]2)cc1C`, the “activity change, negative = inhibition” value is -17.1% (inactive).
`c1ccc(CNCc2cccc3ccccc23)cc1`: the “activity change, negative = inhibition” value is -14.2% (inactive).
Take `Cc1ccc(C)c(C(NC(=O)c2ccccc2C)c2cccnc2)c1` (stereo not drawn): the “activity change, negative = inhibition” value was 22.8% (inactive).
